According to PubChem BioAssay (NCATS):
Results filed as inconclusive are left out. Where a call stands in place of a potency, no number is given. Unmarked numbers belong to inactive results. Activity calls are given as the source filed them. The call rests on the fitted dose curve; in most records, active means well fitted curve in the direction sought with a large enough effect; inconclusive means small, poorly fitted or top-dose-only effect, or another doubt; inactive means no such curve, though single readings can be large; an effect the other way counts as inactive or inconclusive.

Assays:
[1] = target: Rap guanine nucleotide exchange factor 3 (Homo sapiens) (UniProt O95398); test: Confirmatory qHTS for antagonist of cAMP-regulated guanine nucleotide exchange factor 3 (EPAC1) (AID 1645880); settings: EPAC1 Rap1B-BODIPY-GDP exchange, fluorescence; activity, negative = inhibition: at 115 µM (top of the series); further: nearly all actives have a fitted effect of over 55% in size
Chain of Rap guanine nucleotide exchange factor 3 (Homo sapiens) (O95398 whole entry, looked up): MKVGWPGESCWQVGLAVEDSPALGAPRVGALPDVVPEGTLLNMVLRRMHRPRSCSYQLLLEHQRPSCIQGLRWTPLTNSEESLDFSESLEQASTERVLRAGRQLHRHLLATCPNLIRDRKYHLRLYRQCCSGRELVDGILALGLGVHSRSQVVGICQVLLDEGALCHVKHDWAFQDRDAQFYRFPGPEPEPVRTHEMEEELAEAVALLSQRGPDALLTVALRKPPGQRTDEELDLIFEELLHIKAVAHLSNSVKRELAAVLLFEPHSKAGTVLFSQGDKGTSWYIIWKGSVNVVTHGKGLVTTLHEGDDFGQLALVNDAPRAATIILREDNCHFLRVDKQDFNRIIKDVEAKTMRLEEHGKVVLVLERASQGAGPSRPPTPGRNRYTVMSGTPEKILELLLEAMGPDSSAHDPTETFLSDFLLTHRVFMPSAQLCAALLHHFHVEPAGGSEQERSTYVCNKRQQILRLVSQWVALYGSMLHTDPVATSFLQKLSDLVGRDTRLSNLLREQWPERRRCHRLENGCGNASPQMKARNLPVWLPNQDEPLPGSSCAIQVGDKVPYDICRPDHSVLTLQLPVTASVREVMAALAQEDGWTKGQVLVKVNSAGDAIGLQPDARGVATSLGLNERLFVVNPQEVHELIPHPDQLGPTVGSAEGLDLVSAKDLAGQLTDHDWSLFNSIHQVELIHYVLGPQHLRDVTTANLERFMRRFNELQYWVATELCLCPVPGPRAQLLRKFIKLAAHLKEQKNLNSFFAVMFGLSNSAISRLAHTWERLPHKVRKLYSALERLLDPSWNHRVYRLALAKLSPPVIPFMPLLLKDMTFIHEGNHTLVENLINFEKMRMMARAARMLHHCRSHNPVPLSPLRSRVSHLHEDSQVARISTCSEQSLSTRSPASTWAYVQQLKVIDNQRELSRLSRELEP
In short: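 Released BODIPY-GDP fluoresces less than Rap1-bound BODIPY-GDP; the signal is followed at 480/540 nm at 5-min intervals over 30 min, after 5 min at room temperature. Reactions contain 100 nM EPAC1, 250 nM RAP1B-BODIPY-GDP and 50 uM GDP; results are normalized to ATA and DMSO.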

[2] = target: Rap guanine nucleotide exchange factor 3 (Homo sapiens) (UniProt O95398); test: Confirmatory qHTS for agonist of cAMP-regulated guanine nucleotide exchange factor 3 (EPAC1) (AID 1645881); further: nearly all actives have a fitted effect of over 75% in size;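 on activation: EPAC1 catalysed release of BODIPY-GDP from Rap1B seen as fluorescence loss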
[3] = target: Rap guanine nucleotide exchange factor 4 (Homo sapiens) (UniProt Q8WZA2); test: Confirmatory qHTS for agonist of cAMP-regulated guanine nucleotide exchange factor 4 (EPAC2) (AID 1645884);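 further: nucleotide exchange releases bodipy-GDP from Rap1 and this lowers its fluorescence; nearly all actives have a fitted effect of over 65% in size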
Chain of Rap guanine nucleotide exchange factor 4 (Homo sapiens) (Q8WZA2 whole entry, looked up): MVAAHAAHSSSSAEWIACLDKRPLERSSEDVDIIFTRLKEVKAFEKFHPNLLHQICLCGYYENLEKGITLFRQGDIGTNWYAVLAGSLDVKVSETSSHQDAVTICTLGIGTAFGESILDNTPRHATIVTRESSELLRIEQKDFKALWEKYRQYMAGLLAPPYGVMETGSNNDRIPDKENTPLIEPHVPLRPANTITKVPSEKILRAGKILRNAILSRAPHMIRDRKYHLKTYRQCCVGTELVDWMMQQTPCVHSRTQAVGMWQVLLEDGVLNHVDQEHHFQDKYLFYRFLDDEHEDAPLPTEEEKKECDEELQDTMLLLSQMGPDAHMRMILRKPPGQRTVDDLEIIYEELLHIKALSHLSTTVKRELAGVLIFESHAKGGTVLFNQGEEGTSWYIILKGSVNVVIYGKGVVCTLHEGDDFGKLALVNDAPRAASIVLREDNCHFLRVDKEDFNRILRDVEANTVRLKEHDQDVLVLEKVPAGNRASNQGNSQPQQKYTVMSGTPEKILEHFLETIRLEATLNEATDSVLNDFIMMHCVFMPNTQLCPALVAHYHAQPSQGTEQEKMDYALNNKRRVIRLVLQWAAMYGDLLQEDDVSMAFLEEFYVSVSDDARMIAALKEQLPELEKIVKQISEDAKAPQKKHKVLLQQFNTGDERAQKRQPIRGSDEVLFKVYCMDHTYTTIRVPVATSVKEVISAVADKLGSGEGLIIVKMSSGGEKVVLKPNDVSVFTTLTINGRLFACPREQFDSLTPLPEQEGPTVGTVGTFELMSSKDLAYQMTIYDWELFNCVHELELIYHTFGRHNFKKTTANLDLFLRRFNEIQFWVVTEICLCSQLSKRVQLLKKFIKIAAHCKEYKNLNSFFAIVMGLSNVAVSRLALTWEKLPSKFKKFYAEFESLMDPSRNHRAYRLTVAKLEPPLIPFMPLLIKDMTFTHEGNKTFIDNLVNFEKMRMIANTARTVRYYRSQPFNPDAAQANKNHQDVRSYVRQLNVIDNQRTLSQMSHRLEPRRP

[4] = target: Rap guanine nucleotide exchange factor 4 (Homo sapiens) (UniProt Q8WZA2); test: Confirmatory qHTS for antagonist of cAMP-regulated guanine nucleotide exchange factor 4 (EPAC2) (AID 1645885); further: nearly all actives have a fitted effect of over 25% in size
[5] = target: Rap guanine nucleotide exchange factor 3 (Homo sapiens) (UniProt O95398); test: Counterscreen qHTS for agonist of cAMP-regulated guanine nucleotide exchange factor 3 (EPAC1) (AID 1645889); further: nearly all actives have a fitted effect of over 40% in size
In short: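 Rap1B-BODIPY-GDP 250 nM + GDP 50 uM; cpds 7-pt, final 9.74 nM–152 uM (activator mode) or from 7.32 nM upwards (inhibitor mode); RT; FI 480/540 nm at 5 and 30 min, then ± cAMP, reread.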
Potency means the concentration at half of the fitted maximal effect.

SMILES | Potency [1] | Potency [2] | Potency [3] | Potency [4] | Potency [5] | outcome [4] | activation [3] | activation [5]
Cc1csc(N=Nc2ccc(N(C)C)cc2)[n+]1[O-] | 67.5 µM (active) | inactive | inactive | 37.9 µM (active) | inactive |  |  | 
CSc1ccc(C2C(C(=O)c3ccco3)=C(O)C(=O)N2c2nnc(SC)s2)cc1 (stereo not given) | 33.8 µM (active) | inactive | inactive | 19 µM (active) | inactive |  |  | 
COc1cc(OC)c(-c2c3cc(O)c(=O)cc-3oc3cc(O)c(O)cc23)cc1OC | inactive | 89.1 µM (active) | 100 µM (active) | inactive | 70.8 µM (active) |  |  | 
O=S(=O)(O)c1cc(O)c(N=Nc2ccc(O)cc2O)c2ccccc12 | 37.9 µM (active) | inactive | inactive | 21.3 µM (active) | inactive |  |  | 
O=C(CSc1n[nH]c(-c2ccccc2)n1)c1ccc(O)c(O)c1 | 42.6 µM (active) | inactive | inactive | inactive | inactive |  |  | 
Cn1/c(=N\NC(=O)C2CCCCC2)sc2ccccc21 | inactive | inactive | inactive | inactive | inactive |  |  | 
Cc1ccc([N+](=O)[O-])cc1S(=O)(=O)N1CCC(C)CC1 | inactive | inactive | inactive | inactive | inactive |  |  | 
Cc1ccc2oc(=O)n(CCCOc3ccccc3Cl)c2c1 | inactive | inactive | inactive | inactive | inactive |  |  | 
CCOc1nc(C)cc(C)c1S(=O)(=O)c1cccc(Cl)c1 | inactive | inactive | inactive | 19 µM (active) | inactive |  |  | 
CCCCn1c(CNC(=O)C23CC4CC(CC(C4)C2)C3)nnc1SCC(=O)Nc1ccc(F)cc1 | inactive | inactive | inactive |  | inactive | inactive [at 12.7 µM] |  | 
Cc1nc2c(C(=O)NCCC3=CCCCC3)c[nH]n2c(=O)c1Cl | 75.7 µM (active) | inactive | inactive | 6.75 µM (active) | inactive |  |  | 
COc1ccc(/C=N/N=C2/C(=O)Nc3ccccc32)cc1O | inactive | inactive |  | inactive |  |  | 6.47% [at 17.1 µM, percent relative to cAMP agonist control] | 36.3% [at 30.8 µM]
COc1ccc(CCNc2oc(-c3ccc(C)cc3)nc2C#N)cc1OC | inactive | inactive |  | inactive |  |  | 5.59% [at 17.1 µM, percent relative to cAMP agonist control] | 26.9% [at 30.8 µM]
CN1CCN(C2=CC3=CC(=C(C#N)C#N)CCC3CC2)CC1 (stereo not given) | inactive | 44.7 µM (active) | 56.2 µM (active) | 6.75 µM (active) | 14.1 µM (active) |  |  | 
Cc1cc2ccccn2c1C(=O)c1cccc(F)c1 | inactive | inactive | inactive | inactive | inactive |  |  | 
Cc1cc(Nc2ncc(Cl)cc2Cl)n(-c2ccccc2C)n1 | inactive | inactive | inactive | 16.9 µM (active) | inactive |  |  | 
Cc1cc(C(=O)Nc2ccon2)c(C)o1 | inactive | inactive | inactive | 84.9 µM (active) | inactive |  |  | 
COc1cc(C(=O)NCC(=O)N/N=C(\C)Cc2ccccc2)cc(OC)c1OC | inactive | inactive | inactive | inactive | inactive |  |  | 
COC(=O)CSc1ncnc2scc(-c3ccccc3)c12 | inactive | inactive |  | inactive |  |  | -0.952% [at 17.1 µM, percent relative to cAMP agonist control] | 5.38% [at 30.8 µM]
Cc1ccc(-c2ccc(CCC(=O)O)n2-c2ccc(C(C)C)cc2)cc1 | 75.7 µM (active) | inactive | inactive | inactive | inactive |  |  | 
CC(C)(C)c1c(Cl)c(O)c(-c2ccccc2)c(=O)n1-c1ccccc1 | 23.9 µM (active) | inactive | inactive | inactive | inactive |  |  | 
O=C1OC(c2ccccc2)Sc2ccccc21 (stereo not given) | inactive | inactive |  | inactive |  |  | 4.47% [at 17.1 µM, percent relative to cAMP agonist control] | -3.76% [at 30.8 µM]
Cc1ccc(-c2nnc(Nc3ccc4c(c3)nc(C)n4C)c3ccccc23)cc1 | inactive | inactive |  | inactive |  |  | 2.89% [at 17.1 µM, percent relative to cAMP agonist control] | 12% [at 30.8 µM]

SMILES | Potency [1] | Potency [2] | Potency [3] | Potency [4] | Potency [5] | outcome [4] | activation [3] | activation [5]
Nc1ncc(Br)cc1S(=O)(=O)Nc1cc(C(F)(F)F)cc(C(F)(F)F)c1 | 75.7 µM (active) | inactive | inactive | inactive | inactive |  |  | 
CC(C)CC1C(=O)N(Cc2cn(Cc3ccco3)nn2)CCS(=O)(=O)N1Cc1ccc(-c2ccc(F)cc2)cc1 (stereo not given) | 84.9 µM (active) | inactive | inactive | 21.3 µM (active) | inactive |  |  | 
Cc1onc(-c2c(Cl)cccc2Cl)c1COC(=O)c1ccc(Cl)cc1 | inactive | inactive | inactive | inactive | inactive |  |  | 
CCCC(=O)N=C1SC2CS(=O)(=O)CC2N1c1ccc(CC)cc1 (stereo not given) | inactive | inactive |  | inactive |  |  | -7.85% [at 17.1 µM, percent relative to cAMP agonist control] | -1.33% [at 30.8 µM]
C=CCN(CC=C)Cc1cc(=O)oc2cc(OC)c(Cl)cc12 | inactive | inactive |  | inactive |  |  | 3.78% [at 17.1 µM, percent relative to cAMP agonist control] | 20.9% [at 30.8 µM]
CCN1CCc2c(sc(NC(=O)c3ccc(S(=O)(=O)N4CCCCCC4)cc3)c2C(=O)NC)C1 | inactive | inactive | inactive | inactive | inactive |  |  | 
CCC(CC)C(=O)N1c2ccccc2C(C)(c2ccccc2)CC1(C)C (stereo not given) | inactive | inactive | inactive | inactive | inactive |  |  | 
CCCN(CCC)c1nc(-c2ccccn2)nc2ccccc12 | inactive | inactive |  | inactive |  |  | -0.687% [at 17.1 µM, percent relative to cAMP agonist control] | 0.395% [at 30.8 µM]
CCCCCn1c(CCNC(=O)c2cccc(C)c2)nc2ccccc21 | inactive | inactive | inactive | inactive | inactive |  |  | 
COc1ccc(C(CC(=O)N2CCCC2)c2ccc(F)cc2)cc1 (stereo not given) | inactive | inactive |  | inactive |  |  | 0% [at 17.1 µM, percent relative to cAMP agonist control] | 0.37% [at 30.8 µM]
Cc1cc(C)c(Nc2cc(S(=O)(=O)O)c(N)c3c2C(=O)c2ccccc2C3=O)c(C)c1 | 30.1 µM (active) | inactive | inactive | 75.7 µM (active) | inactive |  |  | 
COc1ccc(S(=O)(=O)Nc2c(C)nn(C)c2C)cc1Br | inactive | inactive | inactive | inactive | inactive |  |  | 
C=CCn1c(SCC(=O)NC(N)=O)nnc1-c1cc2c(s1)CCC(CC)C2 (stereo not given) | inactive | inactive | inactive | inactive | inactive |  |  | 
O=C1NC(=S)S/C1=C\C=C\c1ccc([N+](=O)[O-])o1 | 8.49 µM (active) | inactive | inactive | inactive | inactive |  |  | 
CC(C)CCn1c(Oc2ccc(Cl)cc2)nc2c1c(=O)n(C)c(=O)n2C | inactive | inactive | inactive | 16.9 µM (active) | inactive |  |  | 
Brc1ccc(N/N=C(/N=Nc2nn[nH]n2)c2ccccc2)cc1 | 33.8 µM (active) | inactive | inactive | inactive | inactive |  |  | 
Cc1ccc(CNC(=O)COc2ccc(C(=O)c3ccc(F)cc3)cc2)cc1 | inactive | inactive | inactive | inactive | inactive |  |  | 
Cn1cc([C@]2(O)C(=O)Nc3ccc(OC(F)(F)F)cc32)c2ccccc21 | inactive | inactive |  | inactive |  |  | 14.8% [at 17.1 µM, percent relative to cAMP agonist control] | 32.2% [at 30.8 µM]
CCOc1cc(/C=C(\C#N)C(=O)Nc2cccc(C(=O)O)c2)cc(Br)c1OC(=O)c1ccc(OC)cc1 | 42.6 µM (active) | inactive | inactive | 12 µM (active) | inactive |  |  | 
CCC(Oc1ccccc1)C(=O)Nc1ccccc1N1CCCCC1 (stereo not given) | inactive | inactive | inactive | inactive | inactive |  |  | 
COc1ccc(N2CCOCC2)c(NC(=O)c2cccc3ccccc23)c1 | inactive | inactive |  | inactive |  |  | 5.58% [at 17.1 µM, percent relative to cAMP agonist control] | 22.6% [at 30.8 µM]
Cc1ccc(S(=O)(=O)NC2CC(=O)N(c3ccc4c(c3)OCCO4)C2)cc1 (stereo not given) | inactive | inactive |  | inactive |  |  | 3.34% [at 17.1 µM, percent relative to cAMP agonist control] | 22.6% [at 30.8 µM]
